# Measured values published in PubChem BioAssay AID904 (National Center for Advancing Translational Sciences (NCATS), 2007).
# Hit rate of the full screen: of about 55,000 compounds, about 530 (0.96%) were called active. About 7% were inconclusive and are not listed. The entries come from a sample that favours actives as a whole. Values without a mark were called inactive. Calls come from the whole dose curve; as a rule, active = well fitted cell-killing curve with a large enough effect; inconclusive = small, poorly fitted or top-dose-only effect; inactive = no such curve, though single readings can be large or run the other way.
# Experiment: qHTS Screen for Compounds that Selectively Target Cancer Cells with p53 Mutations: Cytotoxicity of p53 Null Cells at the Nonpermissive Temperature; note: nearly all actives have a fitted effect of over 50% in size;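 for activity, negative = cell killing: 0% = DMSO only and -100% = full killing by 100 µM tamoxifen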
# Details: H1299 p53-null (neo) cells, 39C, ATPlite viability, 24 h; series mostly up to 46.1 µM; activity, negative = cell killing: at the top concentration
# Procedure, shortened: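 ATP-luminescence viability readout (ATPlite, 20 min RT) after 24 hr compound treatment at 39C of H1299-neo or H1299-p53A138V cells; titration up to 46 uM; normalized to DMSO and 100 uM tamoxifen; Hill-fit AC50.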
# Potency is the fitted concentration of half-maximal effect.
SMILES,"activity, negative = cell killing [%]",Potency
CC(=O)c1sc(N2C(=O)c3oc4ccccc4c(=O)c3C2c2ccc(C)cc2)nc1C (stereo not drawn),-20.5,
O=C(COC(=O)CSc1nnc(-c2ccc(Cl)cc2)o1)Nc1cc(Cl)cc(Cl)c1,0.272,
COCCn1c(SCC(=O)c2cc(C)ccc2C)nc2cc(C(=O)NC3CCCC3)ccc2c1=O,10.6,
C/C(CC(=O)Nc1ccc(Cl)cc1)=N\NC(=O)C(=O)NCCO,-7.37,
CC(C)S(=O)(=O)c1oc(-c2ccc(F)cc2)nc1S(=O)(=O)c1ccc(F)cc1,,12.6 µM (active)
CC(=O)c1ccc(NC(=O)c2nc3nc(C)cc(C(F)F)n3n2)cc1,11.3,
COc1cc(-c2cc3n(C)c(C)c(CCC(=O)Nc4ccc(F)cc4)c(=O)n3n2)cc(OC)c1OC,-1.61,
CCc1ccc(C2CC(=O)c3c([nH]c(C(=O)OCc4ccc(C)cc4)c3C)C2)cc1 (stereo not drawn),15.3,
CC(C)(C)c1ccc(C(=O)NCc2nnc(SCC(=O)N3CCCc4ccccc43)n2-c2ccccc2)cc1,-3.75,
COc1ccc(OCCCn2c(C3CC(=O)N(c4ccc(F)cc4)C3)nc3ccccc32)cc1 (stereo not drawn),-24.9,
O=C(COc1nc2ccccc2nc1N1CCOCC1)NCC(F)(F)F,-2.52,
CCc1ccccc1N(C)C(=O)C1CCCN(c2ncnc3onc(-c4ccc(F)cc4)c23)C1 (stereo not drawn),-13.8,
Cc1ccccc1CSc1nc2c([nH]c3ccccc32)c(=O)n1C,12.6,
CCOC(=O)c1ccc(NC(=O)Cn2c(=O)cc(C)c3c(C)nn(-c4cccc(F)c4)c32)cc1,-0.639,
Cc1ccc(C)c(Cn2c(CCCNC(=O)C3CCCCC3)nc3ccccc32)c1,9.17,
CC1=CC(=C(C#N)c2nc3ccccc3s2)C=C(C)N1c1ccc(F)cc1F,34.3,
O=C(Nc1c2c(nc3ccccc13)CCCC2)c1ccccc1Br,12.7,
COc1ccc(Nc2cc(C(=O)NCCCN(C)c3ccccc3)c3ccccc3n2)c(OC)c1,31.5,
Cc1ccc(O)c(NC(=O)CCS(=O)(=O)c2nc(-c3ccc4c(c3)OCO4)cc(C(F)(F)F)n2)c1,68.3,
O=C(Nc1nc2c(s1)CCCC2)c1ccccc1F,,7.94 µM (active)
CCCCOc1ccc(Cn2c(=O)oc3ccc(C)cc32)cc1OC,-20.1,
COc1ccc(-c2nnc(SCc3cccnc3)o2)cc1,-29.7,
O=C(CSc1oc(-c2ccc(F)cc2)nc1S(=O)(=O)c1ccc(Br)cc1)NC1CCCCC1,-7.12,
Cc1ccc2nc(CN3CCN(S(=O)(=O)c4ccc(C)c(C)c4)CC3)oc2c1,-11.2,
Cc1ccc(N(CC(=O)NCC(C)c2ccccc2)S(=O)(=O)N(C)C)cc1 (stereo not drawn),9.74,
CCCS(=O)(=O)c1ncc(Cl)c(C(=O)Nc2scc(-c3ccccc3)c2C(=O)OCC)n1,-27.2,
COc1ccccc1OCC(=O)Nc1nnc2n1CCS2,17,
COc1ccc(C2(CNC(=O)C(c3ccccc3)c3ccccc3)CCOCC2)cc1OC,-10.5,
